A short description of assay [1]: qHTS assay to identify small molecule antagonists of the androgen receptor (AR) signaling pathway using the MDA cell line in the presence of 0.5 nM R1881 - cell viability counter screen (AID 1259242). Further: nearly all actives have a fitted effect of over 45% in size. Further: potency means the concentration at half of the fitted maximal effect. In short, it runs like this: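 Counter screen for cytotoxicity run in the same wells as the AR antagonist reporter screen: MDA-kb2 cells were treated 16 hr with test compounds and 0.5 nM R1881, then live-cell protease activity was measured by fluorescence.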
(In general: qHTS replaces the single test concentration by a dilution series.)

For assay [2], the target named is Estrogen receptor (Homo sapiens) (UniProt P03372). Nature of the assay: qHTS assay to identify small molecule antagonists of the estrogen receptor alpha (ER-alpha) signaling pathway using the BG1 cell line in the presence of 0.1 nM 17-beta-estradiol (AID 1259244). Further: nearly all actives have a fitted effect of over 50% in size. Further: potency means the concentration at half of the fitted maximal effect. The essentials:
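Cells: VM7Luc4E2, endogenous ER-alpha, 4x ERE-luc stable. Pre-culture 5 d, phenol red-free, charcoal-stripped FBS. Plated 24 h, compound + E2 0.1 nM final, 22 h 37C/5% CO2. Readout ONE-Glo luminescence.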

Assay [3] is described as follows: qHTS assay to identify small molecule HDAC inhibitors (AID 1259364). Further: nearly all actives have a fitted effect of over 45% in size. Further: potency means the concentration at half of the fitted maximal effect. In short, it runs like this: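 Luminescence from a cell-permeant luminogenic class I/II HDAC substrate reports endogenous deacetylase activity in intact HCT-116 cells treated with compounds for 2 h.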
Assay [4] is described as follows: qHTS assay to identify small molecule HDAC inhibitors - cell viability counter screen (AID 1259365). Further: series mostly up to about 92 µM; nearly all actives have a fitted effect of over 50% in size. The essentials:
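HCT-116 wild-type, overnight attachment; 2hr drug exposure, 37C; CellTiter-Glo luminescent ATP readout after 30min RT.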

A short description of assay [5]: qHTS assay to identify small molecule agonists of the sonic hedgehog signaling (Shh) pathway - cell viability counter screen (AID 1259366). Further: nearly all actives have a fitted effect of over 50% in size. Further: potency means the concentration at half of the fitted maximal effect. In short, it runs like this: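 Compounds in DMSO were pin-transferred onto 3T3 Gli1-Luc cells that had settled 4hr; plates then stood 24hr at 37C and 5% CO2. One hour before the end, CellTiter-Fluor was added and fluorescence recorded.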

Assay [6] can be described thus: qHTS assay to identify small molecule antagonists of the sonic hedgehog signaling (Shh) pathway - cell viability counter screen (AID 1259367). Further: nearly all actives have a fitted effect of over 55% in size. Further: potency means the concentration at half of the fitted maximal effect. In short, it runs like this:
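After a 4 hr settling period, 3T3 Gli1-Luc cells were treated with DMSO-dissolved chemicals and conditioned medium, kept 24 hr at 37C in 5% CO2, and assayed for viability by CellTiter-Fluor fluorescence following 1 hr reagent incubation.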

The nature of assay [7]: qHTS assay to identify small molecule agonists of the sonic hedgehog signaling (Shh) pathway (AID 1259368; calls by dose curve;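 further: NIH/3T3-derived 3T3Gli1-Luc cells carrying a stable Gli1-driven firefly luciferase reporter; series mostly up to about 92 µM; nearly all actives have a fitted effect of over 15% in size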). The essentials: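 3T3Gli1-Luc (NIH/3T3 clone, stable Gli1-Luc); 4 hr pre-incubation, then cpd in DMSO 24 hr, 37 C/5% CO2; luciferase reagent 30 min RT; luminescence.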
A short description of assay [8]: qHTS assay to identify small molecule antagonists of the sonic hedgehog signaling (Shh) pathway (AID 1259369; calls by dose curve; further: nearly all actives have a fitted effect of over 45% in size; further: potency means the concentration at half of the fitted maximal effect). The essentials:
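3T3Gli1-Luc, conditioned-medium-stimulated, 24hr cpd, 37C/5% CO2; Gli1-driven firefly Luc luminescence after 30min RT with luciferase reagent. Cells plated 4hr before cpd.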

Assay [9] is described as follows: qHTS assay to identify small molecule phospholipidosis (PLD) inducers (AID 1259344; active means well fitted curve in the direction sought with a large enough effect; an effect the other way counts as inactive or inconclusive). The essentials:
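HepG2 cells grown on collagen I take up LipidTOX Red while exposed to compound for 24 h; after fixation they are imaged at 20x and pit metrics are extracted.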

Where “and” joins values, the source holds several entries; their conditions need not be identical. Equal values may be shown once. Results filed as inconclusive are left out. More than one record can exist for a structure, and the calls need not agree. Calls of active or inactive are those of the source. Unless noted, the call rests on the fitted dose curve; in most records, active means well fitted curve in the direction sought with a large enough effect in the repeat runs; inconclusive means weak or mixed curves; inactive means no such curve, though single readings can be large; an effect the other way counts as inactive or inconclusive.

Chain of Estrogen receptor (Homo sapiens) (P03372 whole entry, looked up): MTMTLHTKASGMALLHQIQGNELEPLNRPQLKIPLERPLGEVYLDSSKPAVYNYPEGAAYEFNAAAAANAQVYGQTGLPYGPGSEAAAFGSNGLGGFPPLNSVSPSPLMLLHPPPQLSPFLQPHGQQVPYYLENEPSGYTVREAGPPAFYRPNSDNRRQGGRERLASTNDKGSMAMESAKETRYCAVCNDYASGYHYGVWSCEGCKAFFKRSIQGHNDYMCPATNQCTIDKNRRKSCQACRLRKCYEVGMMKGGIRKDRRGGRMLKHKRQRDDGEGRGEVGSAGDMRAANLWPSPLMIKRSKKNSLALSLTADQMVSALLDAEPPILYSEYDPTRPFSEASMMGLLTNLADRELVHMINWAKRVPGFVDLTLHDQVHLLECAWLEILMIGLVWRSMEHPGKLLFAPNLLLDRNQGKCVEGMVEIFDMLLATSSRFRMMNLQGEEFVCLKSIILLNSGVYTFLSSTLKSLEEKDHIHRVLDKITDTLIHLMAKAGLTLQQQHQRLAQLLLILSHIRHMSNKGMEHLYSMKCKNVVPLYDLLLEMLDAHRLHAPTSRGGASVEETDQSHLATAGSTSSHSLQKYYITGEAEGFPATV

For the molecule `O=Cc1ccccc1O`, the Potency entry in assay [1], in [2], in assay [3], in assay [5], in assay [6] and in assay [7] was “inactive” throughout. Besides, in assay [8], the Potency result is “inactive”. In addition, the outcome in [4] was inactive.
Turning to `c1cc(-c2ccncc2)ccn1`, the Potency result in assay [1], in [2], in assay [3], in assay [5], in assay [6] and in assay [7] was “inactive” in each case. Also, in assay [8], the Potency result is “inactive”. Besides, the molecule was called inactive in assay [4].
For the molecule `CCC(C)CO` (stereo unspecified), the Potency result in assay [1], in assay [2], in assay [3], in [5], in assay [6] and in assay [7] was “inactive” in each case. Besides, the Potency result in assay [8] is “inactive”. In addition, the molecule was called inactive in [4].
As to `CC(C)=CCCC(C)CCO` (stereo unspecified), the Potency result in assay [1], in assay [2], in assay [3], in assay [5], in assay [6] and in assay [7] was “inactive” in each case. For the same molecule, in assay [8], the Potency entry is “inactive”.
On to `CC1=CC2C3CC(C=C3C)C2C1` (stereo unspecified), for which the Potency entry in [1], in assay [2], in assay [3], in assay [5], in [6] and in [7] was “inactive” throughout. Also, the Potency result in assay [8] is “inactive and 21.7 µM (active)”.
For the molecule `S=C(NC1CCCCC1)NC1CCCCC1`, the Potency result in assay [1], in assay [3] and in [5] was “inactive” throughout. Besides, the Potency in assay [2] is 53.4 µM (active) and 48.6 µM (active); in assay [6], “inactive and 30.6 µM (active)”; in assay [8], 24.3 µM (active). The molecule was called inactive in [4].
Consider `COc1ccccc1/C=C/C=O`, for which the Potency result in assay [1], in [2], in assay [3], in [5], in assay [6] and in assay [7] was “inactive” in each case. Also, the molecule was called inactive in assay [4]. In [8], the Potency was 35.3 µM (active) and inactive.
On to `O=C(/C=C/C=C/c1ccc2c(c1)OCO2)N1CCCCC1`, for which the Potency entry in assay [1], in [2], in assay [5], in [6] and in assay [8] was “inactive” in each case. The Potency in [3] was 9.71 µM (active) and 8.63 µM (active). The outcome in [4] was inactive.
`O=C(c1ccccc1)c1ccc(O)cc1O`: the Potency result in assay [1], in assay [2], in assay [3], in assay [5] and in assay [7] was “inactive” in each case. For the same molecule, the Potency is 55.5 µM (active) and inactive in [6]; 27.8 µM (active) in assay [8].
With `Nc1ccc(Nc2ccccc2)cc1`, the Potency entry in assay [1], in assay [2], in [3] and in assay [7] was “inactive” throughout. Moreover, the Potency is 61.1 µM (active) in assay [5]; 48.6 µM (active) in [6]; 4.8 µM (active) and 1.72 µM (active) and 4.33 µM (active) in assay [8].
For the molecule `CCCCOCCOCCOCCO`, the Potency entry in assay [1], in assay [2], in assay [3], in assay [5], in assay [6] and in assay [7] was “inactive” in each case. Besides, in assay [8], the Potency result was “inactive”. Further, the molecule was classed as inactive in [4].
With `COC(=O)C1=C(C)NC(C)=C(C(=O)OCCN(C)Cc2ccccc2)C1c1cccc([N+](=O)[O-])c1` (stereo unspecified), the Potency in assay [1] was 60.8 µM (active) and inactive; in assay [2] it was 68.2 µM (active); in assay [5], 30.5 µM (active) and 11.9 µM (active); in [6], 48.3 µM (active) and 2.37 µM (active); in assay [8] it was 68.2 µM (active). Also, the Potency result in [3] and in [7] was “inactive” each time. Further, in assay [4], the molecule was classed as inactive.
Turning to `COC(=O)CCC(=O)OC`, the Potency entry in assay [1], in assay [2], in assay [3], in assay [5], in assay [6] and in assay [7] was “inactive” in each case. In assay [8], the Potency result was “inactive”.
As to `CCC(C)(O)CCCC(C)C` (stereo unspecified), the Potency entry in assay [1], in assay [2], in [3], in [5], in assay [6] and in assay [7] was “inactive” each time. For the same molecule, the Potency result in assay [8] is “inactive”. Moreover, the result in assay [4] was inactive.
For the molecule `O=S(=O)(O)c1ccc(O)cc1`, the Potency result in assay [1], in assay [2], in assay [9], in assay [3], in assay [5] and in assay [6] was “inactive” in each case. Moreover, the Potency entry in [7] and in assay [8] was “inactive” each time.
For the molecule `c1ccc2c(c1)Oc1ccccc1S2`, the Potency entry in assay [1], in assay [2], in [3], in assay [5], in assay [6] and in assay [7] was “inactive” in each case. The Potency entry in assay [8] is “inactive”. Moreover, in [4], the molecule was classed as inactive.
In the case of `C=CC(C)(CCC=C(C)C)OC(C)=O` (stereo unspecified), the Potency entry in [1], in assay [2], in assay [3], in [5], in [6] and in assay [7] was “inactive” each time. In addition, the Potency result in [8] was “inactive”.
`CC(C)OB(OC(C)C)OC(C)C`: the Potency result in assay [1], in [2], in [3], in assay [5], in assay [6] and in assay [7] was “inactive” each time. Further, the Potency entry in assay [8] is “inactive”. The result in [4] was inactive.
In the case of `O=C(OCc1ccccc1)c1ccccc1O`, the Potency entry in [1], in assay [2], in [5], in [6], in assay [7] and in assay [8] was “inactive” in each case. Further, in assay [3], the Potency is 24.2 µM (active) and 24.3 µM (active). The molecule was classed as inactive in [4].
Consider `CC(CCC(=O)O)(c1ccc(O)cc1)c1ccc(O)cc1`, for which the Potency result in [1], in assay [2], in [3], in assay [5], in assay [6] and in assay [7] was “inactive” throughout. In addition, in [8], the Potency entry was “inactive”. In [4], the molecule was classed as inactive.
For `O=[N+]([O-])c1ccc2c(c1)Cc1ccccc1-2`, the Potency entry in [1], in [2], in assay [3], in assay [5], in assay [6] and in assay [7] was “inactive” in each case. In addition, the Potency result in [8] was “inactive”. Also, the molecule was classed as inactive in assay [4].
As to `OC1CCCCCCCCCCC1`, the Potency entry in assay [1], in [2], in assay [3], in assay [5], in assay [6] and in assay [7] was “inactive” in each case. In addition, in assay [8], the Potency entry was “inactive”. In [4], the result was inactive.
For `OC(CCl)CCl`, the Potency entry in assay [1], in assay [2], in [3], in [5], in [6] and in assay [7] was “inactive” throughout. The Potency result in [8] was “inactive”.
In the case of `Cc1c(C(N)=O)cc([N+](=O)[O-])cc1[N+](=O)[O-]`, the Potency entry in assay [1], in [2], in [9], in [3], in assay [5] and in [6] was “inactive” throughout. In addition, the Potency entry in assay [7] and in [8] was “inactive” in each case.
In the case of `Cc1[nH]c(=O)c(C#N)cc1-c1ccncc1`, the Potency result in assay [1], in assay [2], in assay [9], in [3], in assay [5] and in assay [6] was “inactive” each time. In addition, the Potency result in assay [7] and in [8] was “inactive” in each case.

The values are drawn from PubChem BioAssay (Tox21).
